Test results taken from PubChem BioAssay (EPA / NIEHS).
Where “and” joins values, the source holds several entries; their conditions need not be identical. Equal entries are not always repeated. Records with an inconclusive call do not appear. Where a structure was tested more than once in an assay, its records may differ in their call. Calls of active or inactive are those of the source. Rule for the calls, unless noted: active = hit-call score of the fitted dose curve at least 0.9, where 1 is the maximum; inactive = score below 0.9.

What was measured:
[1] = read-out: Plasminogen activator inhibitor-1 (PAI1), SERPINE1 (gene 5054); test: BSK_CASM3C_PAI1: BioMAP Diversity Plus: CASM3C Assay for Plasminogen activator inhibitor-1 (PAI1) Biomarker Activity (AID 2284284); details: primary human coronary artery smooth muscle cells;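 note: PAI-1 protein level measured by ELISA 24 h after dosing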
[2] = read-out: Monocyte Chemoattractant Protein-1 (MCP1), CCL2 (gene 6347); test: BSK_hDFCGF_MCP1: BioMAP Diversity Plus: hDFCGF Assay for Monocyte Chemoattractant Protein-1 (MCP1) Biomarker Activity (AID 2284285); details: primary human foreskin fibroblasts
Summary of the method: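 Human foreskin fibroblasts (hDFCGF system) were exposed to compound and secreted MCP-1 was measured by ELISA after 24 hours. Activity was fitted relative to DMSO. Cytotoxicity was checked by SRB total-protein staining in parallel cultures.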

[3] = read-out: Vascular cell adhesion molecule 1 (VCAM1), VCAM1 (gene 7412); test: BSK_IMphg_VCAM1: BioMAP Diversity Plus: IMphg Assay for Vascular cell adhesion molecule 1 (VCAM1) Biomarker Activity (AID 2284286); details: primary human endothelial cells with macrophages
Summary of the method: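 Human venular endothelial cells co-cultured with macrophages; VCAM-1 quantified by ELISA 24 h after dosing, fitted in the positive direction against DMSO. Cytotoxicity was checked in parallel cultures by SRB total-protein staining (0.1% SRB after 10% TCA fixation, 560 nm).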

[4] = read-out: Intercellular Adhesion Molecule 1 (ICAM1), ICAM1 (gene 3383); test: BSK_hDFCGF_ICAM1: BioMAP Diversity Plus: hDFCGF Assay for Intercellular Adhesion Molecule 1 (ICAM1) Biomarker Activity (AID 2284287); details: primary human foreskin fibroblasts
Summary of the method: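 Primary human foreskin fibroblasts (hDFCGF system) dosed with chemical; ICAM-1 quantified by ELISA at 24 h relative to DMSO. Parallel SRB total-protein staining to assess overt cytotoxicity.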

CD40, CD40 (gene 958) = test: BSK_IMphg_CD40: BioMAP Diversity Plus: IMphg Assay for CD40 Biomarker Activity (AID 2284288); details: primary human endothelial cells with macrophages
Summary of the method: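 Venular endothelial cells co-cultured with macrophages (human primary), CD40 measured by ELISA 24 h after dosing. Positive-direction fit vs DMSO baseline; cytotoxicity tracked by SRB total-protein staining in parallel cultures.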

[5] = read-out: TIMP metallopeptidase inhibitor 2 (TIMP2), TIMP2 (gene 7077); test: BSK_hDFCGF_TIMP2: BioMAP Diversity Plus: hDFCGF Assay for TIMP metallopeptidase inhibitor 2 (TIMP2) Biomarker Activity (AID 2284289); details: primary human foreskin fibroblasts
Summary of the method: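 Primary human foreskin fibroblasts in the hDFCGF system, dosed for 24 h; TIMP-2 level measured by ELISA, fitted in the positive direction against DMSO; cytotoxicity checked in parallel by sulforhodamine B total protein staining.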

[6] = read-out: Interleukin-1 alpha (IL1a), IL1A (gene 3552); test: BSK_IMphg_IL1a: BioMAP Diversity Plus: IMphg Assay for Interleukin-1 alpha (IL1a) Biomarker Activity (AID 2284290); details: primary human endothelial cells with macrophages
Summary of the method: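 Human venular endothelial cells co-cultured with macrophages, IMphg system. IL-1α is measured by ELISA 24 h after dosing and fitted in the positive direction against DMSO. Cytotoxicity is assessed by SRB staining of parallel cultures.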

[7] = read-out: E-selectin (Homo sapiens) (UniProt P16581); test: BSK_IMphg_ESelectin: BioMAP Diversity Plus: IMphg Assay for Eselectin Biomarker Activity (AID 2284291); details: primary human endothelial cells with macrophages
Summary of the method: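 Human venular endothelial cell–macrophage co-culture, E-selectin measured by ELISA 24 h after chemical dosing. Signal fitted in the positive direction against DMSO as negative control and baseline.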

[8] = BSK_IMphg_SRB: Viability Assessment in the BioMAP Diversity Plus: IMphg Assay (AID 2284292); details: primary human endothelial cells with macrophages;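 note: measured one day after compound addition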
Summary of the method: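 Human venular endothelial cells with macrophages, 24 h after chemical dosing; total protein by 0.1% SRB staining after 10% TCA fixation, read at 560 nm. Positive-direction fitting versus DMSO baseline.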

[9] = read-out: Macrophage colony-stimulating factor (MCSF), CSF1 (gene 1435); test: BSK_IMphg_MCSF: BioMAP Diversity Plus: IMphg Assay for Macrophage colony-stimulating factor (MCSF) Biomarker Activity (AID 2284293); details: primary human endothelial cells with macrophages
Summary of the method: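 Co-culture of human venular endothelial cells and macrophages, 24 hours of chemical exposure. M-CSF quantified by ELISA, with parallel SRB total-protein staining for cytotoxicity; activity fitted relative to DMSO.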

[10] = read-out: Interleukin-10 (IL10), IL10 (gene 3586); test: BSK_IMphg_IL10: BioMAP Diversity Plus: IMphg Assay for Interleukin-10 (IL10) Biomarker Activity (AID 2284294); details: primary human endothelial cells with macrophages
Summary of the method: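 Human venular endothelial cells cocultured with macrophages, dosed 24 h; IL-10 measured by ELISA, activity relative to DMSO. Cytotoxicity assessed in parallel cultures by sulforhodamine B total-protein staining.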

[11] = BSK_IMphg_SRB.Mphg: Macrophage Viability Assessment in the BioMAP Diversity Plus: IMphg Assay (AID 2284295); details: primary human endothelial cells with macrophages
Summary of the method: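 Venular endothelial cells co-cultured with macrophages, read 24 h after dosing. Total protein measured by 0.1% SRB staining after 10% TCA fixation, absorbance at 560 nm. Fitted in positive direction against DMSO baseline.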

[12] = read-out: Thrombomodulin, THBD (gene 7056); test: BSK_LPS_Thrombomodulin: BioMAP Diversity Plus: LPS Assay for Thrombomodulin Biomarker Activity (AID 2284296); details: primary human HUVEC with PBMC
Summary of the method: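 Human umbilical vein endothelial cells co-cultured with PBMC and stimulated with LPS; cell-surface thrombomodulin measured by ELISA 24 hours after compound. Gain or loss versus DMSO; cytotoxicity checked by SRB staining in parallel cultures.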

CD69, CD69 (gene 969) = test: BSK_LPS_CD69: BioMAP Diversity Plus: LPS Assay for CD69 Biomarker Activity (AID 2284303); details: primary human HUVEC with PBMC
Summary of the method: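 Human umbilical vein endothelial cells co-cultured with PBMC under LPS stimulation, chemical exposure 24 h; cell-surface CD69 measured by ELISA and fitted in the positive direction versus DMSO.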

TTR (gene 7276) = test: CCTE_GLTED_hTTR_0.5uM: CCTE's human Transthyretin (hTTR) Inhibition Assay, with 0.5uM TTR, Great Lakes Toxicology and Ecology Division (GLTED) Lab (AID 2284320)
Summary of the method: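 Cell-free displacement assay in which human TTR at 0.5 uM was incubated with test chemical for 2 h. Displacement of the ANSA probe was read by fluorescence at 380 nm excitation/475 nm emission. Loss of signal was fitted in the positive direction versus DMSO.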

[13] = CCTE_Mundy_HCI_iCellGluta_NOG_NeuronCount: CCTE's Neurite Outgrowth Assay in iCellGluta cells for Neuron Count, Mundy Lab (AID 2284340; active = hit-call score of the fitted dose curve at least 0.9, where 1 is the maximum;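 note: cells fixed about 48 h after compound addition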)
Summary of the method: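 Neuron count read by automated high-content imaging of Hoechst 33342 and betaIII-tubulin/Alexa Fluor-488 labelling in human iPSC glutamatergic neurons. Activity fitted relative to DMSO.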

Measured: AC50

Chain of E-selectin (Homo sapiens) (P16581 whole entry, looked up): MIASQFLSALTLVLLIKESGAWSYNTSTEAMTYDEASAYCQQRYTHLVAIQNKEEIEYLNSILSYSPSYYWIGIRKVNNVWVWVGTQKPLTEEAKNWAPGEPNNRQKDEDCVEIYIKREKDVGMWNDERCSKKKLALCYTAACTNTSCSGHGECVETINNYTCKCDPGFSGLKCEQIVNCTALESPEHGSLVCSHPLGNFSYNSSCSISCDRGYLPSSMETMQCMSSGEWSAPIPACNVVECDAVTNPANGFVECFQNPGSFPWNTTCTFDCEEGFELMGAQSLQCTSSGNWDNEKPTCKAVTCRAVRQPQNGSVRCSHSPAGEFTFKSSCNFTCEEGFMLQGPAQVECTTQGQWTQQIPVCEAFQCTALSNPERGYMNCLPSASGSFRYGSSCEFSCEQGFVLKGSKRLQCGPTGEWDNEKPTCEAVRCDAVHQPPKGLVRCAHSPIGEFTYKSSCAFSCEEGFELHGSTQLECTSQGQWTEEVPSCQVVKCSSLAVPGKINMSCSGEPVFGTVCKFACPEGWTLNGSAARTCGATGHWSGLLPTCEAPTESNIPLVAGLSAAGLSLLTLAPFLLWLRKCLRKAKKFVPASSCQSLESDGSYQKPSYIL

NS(=O)(=O)C(F)(F)C(F)(F)C(F)(F)C(F)(F)C(F)(F)C(F)(F)F
inactive: [1] | [2] | [3] | [4] | [5] | [6] | [8] | [9] | [11] | [12]
active: CD40, CD40 (gene 958) 39.5 µM and 25.4 µM | [5] 54.6 µM | [6] 6.98 µM | [7] 30 µM and 21.3 µM | [9] 4.34 µM | [10] 28.1 µM and 22.7 µM | CD69, CD69 (gene 969) 26 µM and 22.3 µM | TTR (gene 7276) 0.329 µM

NCC(F)(F)C(F)(F)C(F)(F)C(F)(F)C(F)(F)C(F)(F)F
inactive: [1] | [2] | [3] | [4] | CD40, CD40 (gene 958) | [5] | [6] | [7] | [8] | [9] | [10] | [11] | [12] | CD69, CD69 (gene 969)

O=C(O)C(F)(F)C(F)(F)C(F)(F)C(=O)O
active: CD40, CD40 (gene 958) 43.1 µM
inactive: [1] | [2] | [3] | [4] | CD40, CD40 (gene 958) | [5] | [6] | [7] | [8] | [9] | [10] | [11] | [12] | CD69, CD69 (gene 969)

C=CC(=O)OCCC(F)(F)C(F)(F)C(F)(F)C(F)(F)F
active: [2] 20.3 µM | [4] 30 µM and 38.2 µM | [5] 2.55 µM
inactive: [1] | [2] | [3] | CD40, CD40 (gene 958) | [5] | [6] | [7] | [8] | [9] | [10] | [11] | [12] | CD69, CD69 (gene 969) | TTR (gene 7276)

CCN(CCO)S(=O)(=O)C(F)(F)C(F)(F)C(F)(F)C(F)(F)C(F)(F)C(F)(F)C(F)(F)C(F)(F)F
active: [2] 32.7 µM and 30 µM | [3] 39 µM | CD40, CD40 (gene 958) 36.9 µM | [7] 5.54 µM and 6.2 µM | [8] 30 µM | [11] 44.2 µM | [12] 16.6 µM and 13.5 µM | CD69, CD69 (gene 969) 8.1 µM and 7.79 µM
inactive: [1] | [3] | [4] | CD40, CD40 (gene 958) | [5] | [6] | [9] | [10] | [11] | [13]

O=C(O)C(F)(F)OC(F)(F)C(F)(F)OC(F)(F)C(F)(F)OC(F)(F)F
inactive: [1] | [2] | [3] | [4] | CD40, CD40 (gene 958) | [5] | [6] | [7] | [8] | [9] | [10] | [11] | [12] | CD69, CD69 (gene 969)
active: TTR (gene 7276) 0.23 µM
